Measured values from PubChem BioAssay (Tox21).
Where “and” joins values, the source holds several entries; their conditions need not be identical. Equal entries are not always repeated. Inconclusive results are not listed. More than one record can exist for a structure, and the calls need not agree. Calls of active or inactive are those of the source. Unless noted, calls follow the shape of the dose curve; as a rule, active = well fitted curve in the direction sought with a large enough effect in the repeat runs; inconclusive = weak or mixed curves; inactive = no such curve, though single readings can be large; an effect the other way counts as inactive or inconclusive.

How the values were obtained:
[1] = qHTS assay to identify small molecule agonists of the RXR signaling pathway - cell viability counter screen (AID 1159529); also: nearly all actives have a fitted effect of over 50% in size; also: potency is read from the fitted curve at half-maximal effect; as to activity change, negative = cytotoxicity: series mostly up to about 77 µM
Outline: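 Cell viability is measured by CellTiter-Glo luminescence, 30 min at room temperature, in wells already read for beta-lactamase. Engineered HEK 293T cells (RXR-alpha-UAS-bla) are dosed 16 hr at 37 C. Tetraoctyl ammonium bromide serves as positive control.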

[2] = qHTS assay to identify small molecule antagonists of the retinoid acid receptor (RAR) signaling pathway - cell viability counter screen (AID 1159551); also: nearly all actives have a fitted effect of over 35% in size; also: potency is read from the fitted curve at half-maximal effect
Outline: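 Seed C3RL4 cells; next day add compound, then retinol to 1 uM final; incubate 6 h at 37 C; add CellTiter-Glo; read luminescence after 30 min at RT.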

[3] = qHTS assay to identify small molecule antagonists of the retinoic acid receptor (RAR) signaling pathway (AID 1159552; also: nearly all actives have a fitted effect of over 50% in size)
Outline: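 Quantitative HTS in C3RL4 RARE-luciferase reporter cells. Compounds were added with 1 uM (final) retinol; luminescence was read after 6 hr.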

[4] = qHTS assay to identify small molecule agonists of the retinoic acid receptor (RAR) signaling pathway (AID 1159553); also: potency is read from the fitted curve at half-maximal effect
Outline: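 Activation of retinol signaling was monitored via a RARE luciferase reporter in C3RL4 cells. After 6 hr compound treatment at 37 C, detection reagent was added for 30 min at room temperature before luminescence reading.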

[5] = qHTS assay to identify small molecule antagonists of the estrogen related receptor (ERR) signaling pathway from Tox21 library - cell viability counter screen (AID 1224834); also: nearly all actives have a fitted effect of over 30% in size; also: potency is read from the fitted curve at half-maximal effect
Outline: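 CellTiter-Fluor fluorescence measured; ERR cells; 17.5 h compound incubation at 37 C; 30 min reagent step.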

[6] = qHTS assay to identify small molecule antagonists of the estrogen related receptor (ERR) signaling pathway - cell viability counter screen (AID 1224818);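 also: series mostly up to about 46 µM; viability measured after 17.5 h of compound exposure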
Outline: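 In the same ERR cell assay, compound-treated wells (17.5 h, 37 C) were multiplexed with a fluorogenic viability reagent, CellTiter-Fluor, read after 30 min to flag cytotoxic substances.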

[7] = qHTS assay to identify small molecule antagonists of the estrogen related receptor (ERR) signaling pathway (AID 1224819;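 also: luminescence from an ERR-driven luciferase reporter measured with One-Glo reagent; series mostly up to about 46 µM; nearly all actives have a fitted effect of over 50% in size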)
Outline: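 qHTS in ERR cells, 2,000/well, 1536 format. Cpd (DMSO) added after 6 h settle, 18 h 37 C. One-Glo luminescence, 30 min RT.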

[8] = qHTS assay to identify small molecule agonists of the estrogen related receptor (ERR) signaling pathway (AID 1224820)
Outline: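 Cells: ERR line from NTP, 2,000/well. Pre-incubation 6 h, 37 C/5% CO2. Compound (DMSO) pin transfer, 18 h 37 C. One-Glo, 30 min RT, luminescence.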

[9] = system: estrogen-related receptor alpha (ERRalpha) with PGC-1alpha coactivator, human; assay: qHTS assay to identify small molecule antagonists of the estrogen related receptor signaling pathway with the pleiotropic PPARgamma coactivator (PGC) (AID 1224821; calls by dose curve;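 also: series mostly up to about 46 µM; lower luminescence signal means antagonism of PGC/ERR signalling; nearly all actives have a fitted effect of over 50% in size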)
Outline: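 Luminescent read-out (One-Glo, 30 min at room temperature) following 18 h treatment of PGC/ERR cells at 37 C with compounds delivered in DMSO. Cells had settled 6 h at 37 C/5% CO2 before dosing.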

[10] = qHTS assay to identify small molecule agonists of the estrogen related receptor signaling pathway with the pleiotropic PPARgamma coactivator (PGC) (AID 1224823); also: potency is read from the fitted curve at half-maximal effect
Outline: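 Steps: plate PGC/ERR cells at 2,000 cells/well; incubate 6 h, 37 C/5% CO2; pin-transfer compounds (DMSO); incubate 18 h, 37 C; add One-Glo; 30 min RT; read luminescence.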
% is scaled to controls: 0 for no effect and ±100 for the full control effect.

CCCOCCOCCO
inactive: Potency [1] | Potency [2] | Potency [3] | Potency [4] | Potency [5]

C[N+]1(C)CCC(=C(c2ccccc2)c2ccccc2)CC1
inactive: Potency [1] | Potency [2] | Potency [3] | Potency [4]

CC(C)CCCCCOC(=O)CCCCC(=O)OCCCCCC(C)C
inactive: Potency [1] | Potency [2] | Potency [3] | Potency [4] | Potency [5]

Cc1cc(O)c2c(O)c3c(O)cccc3cc2c1
inactive: Potency [1] | Potency [2] | Potency [3] | Potency [4]

CCCCCCCCCCOS(=O)(=O)O
inactive: Potency [1] | Potency [2] | Potency [3] | Potency [4] | Potency [5]

CCCCN(CCCC)C(=S)SSC(=S)N(CCCC)CCCC
inactive: Potency [2] | Potency [3]
active: Potency [1] 48.5 µM | Potency [4] 1.52 µM

C[N+](C)(C)CCOC(N)=O
inactive: Potency [1] | Potency [2] | Potency [3] | Potency [4] | outcome [6] | Potency [5]

O=C(O)Cc1ccc(-c2ccccc2)cc1
inactive: Potency [1] | Potency [2] | Potency [3] | Potency [4] | Potency [5]

CCCCCCCCCCCCCCC[C@H](O)[C@@H](N)CO
inactive: Potency [1] | Potency [2] | Potency [3] | Potency [4] | Potency [5]

CN(C)C(=O)Nc1ccc(Oc2ccc(Cl)cc2)cc1
active: Potency [4] 61.1 µM
inactive: Potency [1] | Potency [2] | Potency [3] | Potency [5]

COc1cc2[nH]c(=O)[nH]c(=O)c2cc1OC
inactive: Potency [1] | Potency [2] | Potency [3] | Potency [4] | Potency [5]

C=CCCCCCCCCCCCCCCCC
inactive: activity change, negative = cytotoxicity [1] 6.72% [at 6.97 µM] | activity change, negative = cytotoxicity [2] 0.367% [at 8.39 µM] | activity, negative = inhibition [3] -14.9% [at 8.39 µM] | activation [4] -0.865% [at 8.36 µM] | viability change, negative = cytotoxic [5] 0.934% [at 8.39 µM]

CCCOC(=O)c1ccc(N)cc1
active: Potency [4] 23.7 µM
inactive: Potency [1] | Potency [2] | Potency [3]

CCCCCCCCCCCC[N+](C)(C)CC(=O)[O-]
active: Potency [1] 24.5 µM
inactive: Potency [2] | Potency [3] | Potency [4] | Potency [5]

Cc1oncc1C(=O)Nc1ccc(C(F)(F)F)cc1
inactive: Potency [2] | Potency [3] | outcome [6] | Potency [5]
active: Potency [4] 3.06 µM and 2.98 µM
43.6 µM (active) and inactive: Potency [1]

COc1ccccc1N=Nc1c(S(=O)(=O)O)cc2cc(S(=O)(=O)O)cc(NC(C)=O)c2c1O
inactive: Potency [1] | Potency [3] | Potency [4]
active: Potency [2] 22.9 µM | Potency [5] 25.7 µM

O=C(O)c1cccnc1C(=O)O
inactive: Potency [1] | Potency [2] | Potency [3] | Potency [4] | outcome [6] | Potency [5]

ON(Cc1ccccc1)Cc1ccccc1
inactive: Potency [1] | Potency [2] | Potency [3] | Potency [4] | Potency [5]

CC1=CC(O)CC(C)(C)C1 (stereo unspecified)
inactive: Potency [1] | Potency [2] | Potency [3] | Potency [4]

O=C(O)c1ccccc1NCCc1ccccc1
inactive: Potency [1] | Potency [2] | Potency [3]
active: Potency [4] 23.7 µM

COC(=O)Nc1nc2ccc(C(=O)c3cccs3)cc2[nH]1
inactive: Potency [1] | Potency [2] | Potency [3] | Potency [4] | outcome [6] | Potency [7] | outcome [8] | Potency [9]
active: Potency [10] 1.96 µM

NC(=O)N(O)[C@@H]1C=C[C@H](Oc2cccc(Oc3ccc(F)cc3)c2)C1
inactive: Potency [1] | Potency [2] | Potency [3] | Potency [5]
active: Potency [4] 61.1 µM

CC(C)=CC=O
inactive: Potency [1] | Potency [2] | Potency [3] | Potency [4] | Potency [5]

CCCOc1ccc(S(=O)(=O)N2CCN(CC)CC2)cc1-c1nc2c(CC)n(Cc3ccccn3)nc2c(=O)[nH]1
inactive: Potency [1] | Potency [2] | Potency [3] | Potency [4] | Potency [5]

Cc1nc2ccccn2c(=O)c1CCN1CCC(C(=O)c2ccc(F)cc2)CC1
inactive: Potency [1] | Potency [2] | Potency [3] | Potency [4] | outcome [6] | Potency [7] | outcome [8] | Potency [9] | Potency [10] | Potency [5]

C[Si]1(C)O[Si](C)(C)O[Si](C)(C)O1
inactive: Potency [1] | Potency [2] | Potency [3] | Potency [4] | Potency [5]

NCC1CCCC(CN)C1 (stereo unspecified)
inactive: Potency [1] | Potency [2] | Potency [3] | Potency [4] | Potency [5]

O=C(/C=C/c1ccccc1)OCCCc1ccccc1
active: Potency [4] 61.1 µM
inactive: Potency [1] | Potency [2] | Potency [3] | Potency [5]

Cc1ccc(/C=N/n2c(-c3ccccc3)csc2=S)cc1
inactive: Potency [1] | Potency [2] | Potency [3] | Potency [4] | Potency [5]

Cc1nc2ccccc2s1
inactive: Potency [1] | Potency [2] | Potency [3] | Potency [4] | Potency [5]
